This is a sample that favours compounds with a hit; in the whole collection about 5.4% have one here.
rCAG binder: binders of r(CAG) RNA repeats, primary screen, biochemical, fluorescence. AID 651821, 2012. inhibition, % at 3 µM. r(CAG) RNA repeat, TO-PRO-1 dye displacement fluorescence. 370,000 compounds, 1.3% hits;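 active means inhibition above the plate cutoff, the mean of all test compounds on that plate plus 3 SD, cut at about 35% in these data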;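 further: 0% = DMSO alone and 100% = 100 µM mitoxantrone as full dye displacement; higher means more dye released from RNA so lower well fluorescence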
ALR inh: inhibitors of human ALR sulfhydryl oxidase, primary screen, biochemical, H2O2 detection, HRP-luminol luminescence, single point | FAD-linked sulfhydryl oxidase ALR (Homo sapiens), P55789 | 290,000 compounds, 3.8% hits | purified ALR, DTT oxidation | inhibition, % (concentration not given with the values);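 active means mean replicate inhibition above about 79%, with every replicate also reaching it, limit read from the data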
PHOSPHO1 inh: PubChem AID 1565. Phosphoethanolamine/phosphocholine phosphatase (Homo sapiens), Q8TCT1. recombinant PHOSPHO1, absorbance phosphatase assay. inhibition, % at 13.3 µM. 290,000 compounds, 1.1% hits; in the data active means inhibition above about 60%
Target sequence (Q8TCT1 whole entry, looked up): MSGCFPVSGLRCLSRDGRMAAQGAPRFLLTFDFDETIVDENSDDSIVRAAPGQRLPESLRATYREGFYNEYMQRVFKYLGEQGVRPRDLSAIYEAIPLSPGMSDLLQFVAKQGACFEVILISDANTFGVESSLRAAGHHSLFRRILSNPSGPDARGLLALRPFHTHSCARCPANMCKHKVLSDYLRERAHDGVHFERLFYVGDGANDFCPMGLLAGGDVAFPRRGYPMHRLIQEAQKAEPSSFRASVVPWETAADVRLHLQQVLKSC
aDG glyco up: activators of alpha-DG glycosylation, primary screen, uHTS, Pro5-aDG cells, AlphaScreen | alpha-DG glycosylation AlphaScreen (IIH6); 0% Pro5, 100% B10-LARGE cell signal | activation, % at 10 µM | 360,000 compounds, 0.22% hits | AID 624168, 2012;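 active means activation of at least 8% versus controls, or a plate z-score of at least 8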;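 further: Pro5 are CHO cells carrying HIG-tagged alpha-DG that lacks glycosylation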
A3A deaminase: APOBEC3A ssDNA deaminase inhibitors, primary screen, selectivity assay for APOBEC3G inhibitor project, biochemical, FAM/TAMRA oligo cleavage fluorescence | AID 493011, 2011 | DNA dC->dU-editing enzyme APOBEC-3A (Homo sapiens), P31941 | recombinant A3A, FAM/TAMRA ssDNA deamination fluorescence | 330,000 compounds, 0.41% hits | inhibition, % at 20 µM;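 active means at least 40% inhibition at 20 µM here, with at most 30% in a related deaminase screen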;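 further: plate controls were A3A with DMSO for no effect and wells lacking A3A enzyme for full effect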
APOBEC3G inh: APOBEC3G DNA deaminase inhibitors, primary screen, biochemical, fluorescence, single-stranded DNA substrate, uHTS. 330,000 compounds, 0.28% hits. inhibition, % at 20 µM. recombinant A3G, ssDNA deamination FAM/TAMRA fluorescence;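 active means inhibition of at least 40% at 20 µM, with no more than 30% in the related APOBEC3A deaminase screen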;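 further: plate controls were DMSO wells with A3G for no effect and wells lacking A3G enzyme for full effect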
* = called active by the depositor; nt = no result shown.

SMILES	rCAG binder	ALR inh	PHOSPHO1 inh	aDG glyco up	A3A deaminase	APOBEC3G inh
O=C(CSC1c2ccccc2-c2ccccc21)N/N=C/c1ccccc1O	5	98*	2	1	4	-1
CCC(C)c1ccc(N2C(=O)NC(=O)/C(=C/c3cccn3CCOc3ccc(C)cc3)C2=O)cc1 (stereo not drawn)	22	-3	7	0	1	-5
Cc1ccc(Sc2ccc(C=C3C(=O)N(C)C(=O)N(C)C3=O)o2)cc1	3	97*	8	0	-1	-7
COc1ccc(-c2cc(=Nc3cccc(C(=O)O)c3)c3cc(C)ccc3o2)cc1	11	96*	4	1	0	-11
O=C(Cc1cccs1)N1Cc2ccccc2-n2nncc2C1	17	nt	nt	0	nt	nt
CCCCn1c(=O)c(C=Nc2ccc(Cl)cc2)c(O)n(Cc2ccco2)c1=O	10	23	-4	0	1	-2
CCOP(=O)(OCC)C1(O)C(=O)Nc2ccccc21 (stereo not drawn)	-1	-7	-5	0	3	-4
CC/C(=C\C=C\[C@@H]1C=C[C@@H]2CCC[C@H]2[C@@H]1C(=O)c1ccc[nH]1)[C@@H]1O[C@@H]([C@@H](C)C(=O)O)CC[C@@H]1C	nt	nt	-16	nt	3	0
Cc1cc(O)c(CN2CCN(c3ccccc3)CC2)cc1C	-4	nt	18	1	4	6
CC(C)c1onc(C(=O)N2CCC3(CC2)OCCO3)c1[N+](=O)[O-]	1	1	64*	0	3	0
Cn1c(O)c(C(=Nc2ccccc2)SCc2ccc(Cl)cc2)c(=O)n(C)c1=O	6	98*	-59	0	-2	2
Oc1ccc(/C=N/NP(=S)(c2ccccc2)c2ccccc2)cc1	10	nt	83*	0	0	29
C=CCn1c(O)c(/C(CC)=N/NC(=S)Nc2ccccc2)c(=O)[nH]c1=O	1	nt	67*	0	-4	3
CCc1n[nH]c(CCN)n1	2	-1	32	0	-2	-1
Cc1oc(-c2cccs2)nc1CSCC(=O)N1CCC2(CC1)OCCO2	-1	99*	16	0	18	-1
COc1ccc(N2CCN(C(CNC(=O)Oc3ccccc3)c3cccnc3)CC2)cc1 (stereo not drawn)	-2	85*	-24	0	4	5
O=C(c1ccc2c3c(cccc13)CC2)C1CCCN(CC2CC2)C1 (stereo not drawn)	4	-4	60*	0	5	-5
O=C(c1ccc2c(c1)N(Cc1ccc(F)cc1)CCS2)N1CCC2(CC1)OCCO2	-9	82*	12	0	0	-2
CCc1cc2c(cc1-c1csc(C/C(N)=N/O)n1)C(C)(C)CCC2(C)C	1	nt	nt	0	nt	nt
O=C(c1ccc2c3c(cccc13)CC2)C1CCCN(Cc2ncc[nH]2)C1 (stereo not drawn)	-3	-29	45	0	-4	-10
O=C(CSC1c2ccccc2-c2ccccc21)N/N=C/c1ccc(C(=O)O)cc1	13	-5	20	0	-1	7
Cc1cc(O)c2c(c1)C(=O)[C@@]13C(=C2O)C(=O)[C@H]2C(O)[C@@H]1[C@H]1C(O)[C@@H]3C(=O)C3=C(O)c4c(O)cc(C)cc4C(=O)[C@@]312 (stereo partly drawn)	1	nt	nt	nt	nt	nt
c1ccc(CCN2CCC(N3CCN(c4ccccc4)CC3)CC2)cc1	-4	99*	-5	0	1	3
COc1ccc(-c2nc(CSCC(=O)N3CCC4(CC3)OCCO4)c(C)o2)cc1OC	-9	100*	20	0	-6	-4
CC/C(=N\Nc1ccccc1)c1c(O)n(-c2ccc(OC)cc2)c(=O)[nH]c1=O	4	99*	8	0	1	-3
CC1=CC(O)C(O)C2(C)C1CC1OC(=O)CC3C(C)C(O)C(=O)C2C13CO (stereo not drawn)	nt	nt	nt	0	nt	nt

Bioassay records as filed in PubChem BioAssay.
